PubChem BioAssay
Active and inactive are the calls of the source.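 The calls were made as follows, unless noted: active = inhibition of the reporter signal at or above 50%; inactive = inhibition below 50%.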

Columns and labels:
[1] = inhibitors of TNFa-induced NFkB p65 translocation, primary screen, imaging, HUVEC, MLSMR starter and 10KST1 sets (AID 438;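 active = inhibition above 20% together with a positive visual image hit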;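 also: compound added about 3h40 before a 20 min TNFalpha stimulation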;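 as to inhibition: signal is the nuclear over cytoplasmic p65 intensity ratio per well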); details: HUVEC TNFa-induced p65 nuclear translocation; cell count: measured here: nuclei count (cytotoxicity indicator), at 2.08 µM; inhibition: at 2 µM, stronger effect = higher value, 0% TNFa-plus-vehicle, 100% no-TNFa wells
[2] = reduction of polyQ htt aggregates in cells – imaging, exon1htt(103Q)mCFP cells, high-content imaging, primary screen (AID 483;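 active = visual image review flags a hit and inhibition of aggregation exceeds 20%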;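 also: compound exposure lasted 3 days before fixation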;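 as to nuclei count: percent of the per-plate median nuclei count of sample wells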); details: exon1htt(103Q)mCFP cell line, aggregate imaging, at 2 µM; inhibition of aggregation: stronger effect = higher value; nuclei count: measured here: cell count, toxicity
[3] = endothelial E-selectin expression blockers – imaging, HUVEC, immunofluorescence, MLSMR starter and 10KST1 sets, primary screen (AID 487;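 active = visually confirmed hit in the image check and inhibition above 20%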;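 as to inhibition: signal is fraction of cell area covered by stained E-selectin grains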;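 as to nuclei count: 100% = median nuclei count of all wells on the same plate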); details: HUVEC TNFalpha-induced E-selectin immunofluorescence imaging, at 2 µM; inhibition: stronger effect = higher value; nuclei count: measured here: cell number, toxicity
[4] = target: Voltage-gated potassium channel subunit beta-2 (Rattus norvegicus) (UniProt P62483); assay: inhibitors of rat Kvbeta2 reductase activity – biochemical, NADPH fluorescence, primary screen (AID 622;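 active = fluorescence slope higher than the sample average by over 3 SD, cut at about -0.22 in these data, passing the limit was not always enough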;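 also: slope of raw intensity against log time taken from 70 to 1610 s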); details: recombinant KvBeta, 4-cyanobenzaldehyde reduction, at 10 µM, stronger effect = higher value
Voltage-gated potassium channel subunit beta-2 (Rattus norvegicus), sequence (P62483 whole entry, looked up): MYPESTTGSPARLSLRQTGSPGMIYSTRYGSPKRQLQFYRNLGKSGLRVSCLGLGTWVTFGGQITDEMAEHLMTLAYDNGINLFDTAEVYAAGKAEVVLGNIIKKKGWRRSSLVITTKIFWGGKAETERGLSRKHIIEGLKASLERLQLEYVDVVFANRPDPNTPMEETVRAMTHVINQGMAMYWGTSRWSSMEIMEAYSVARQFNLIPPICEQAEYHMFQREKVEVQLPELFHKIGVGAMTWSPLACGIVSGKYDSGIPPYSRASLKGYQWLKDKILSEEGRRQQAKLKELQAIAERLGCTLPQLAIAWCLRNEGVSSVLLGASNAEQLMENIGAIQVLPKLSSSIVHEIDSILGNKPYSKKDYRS

[5] = target: Voltage-gated potassium channel subunit beta-2 (Rattus norvegicus) (UniProt P62483); assay: enhancers of rat Kvbeta2 NADPH turnover – biochemical, NADPH fluorescence, primary screen (AID 623;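 active = NADPH fluorescence slope more negative than the mean of all samples by about 3 SD, 99.7% confidence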;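 also: fluorescence intensity change per second fitted from 20 to 320 s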); details: Recombinant KvBeta, NADPH fluorescence decrease slope, 10 min; at 10 µM; stronger effect = lower value
[6] = target: Alpha-2C adrenergic receptor (Homo sapiens) (UniProt P18825); assay: compounds altering alpha2C-coupled GIRK flux – cell-based, HEK293 alpha2C/GIRK1/2, thallium flux, primary screen (AID 624;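 active = fluorescence slope after compound addition differing from the mean of all screened samples at 99.7% confidence, in either direction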;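 also: slope of fluorescence ratio to pre-addition baseline per second over 15 to 24 s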); details: thallium flux BTC fluorescence, at 10 µM, actives lie on both sides
Alpha-2C adrenergic receptor (Homo sapiens), sequence (P18825 whole entry, looked up): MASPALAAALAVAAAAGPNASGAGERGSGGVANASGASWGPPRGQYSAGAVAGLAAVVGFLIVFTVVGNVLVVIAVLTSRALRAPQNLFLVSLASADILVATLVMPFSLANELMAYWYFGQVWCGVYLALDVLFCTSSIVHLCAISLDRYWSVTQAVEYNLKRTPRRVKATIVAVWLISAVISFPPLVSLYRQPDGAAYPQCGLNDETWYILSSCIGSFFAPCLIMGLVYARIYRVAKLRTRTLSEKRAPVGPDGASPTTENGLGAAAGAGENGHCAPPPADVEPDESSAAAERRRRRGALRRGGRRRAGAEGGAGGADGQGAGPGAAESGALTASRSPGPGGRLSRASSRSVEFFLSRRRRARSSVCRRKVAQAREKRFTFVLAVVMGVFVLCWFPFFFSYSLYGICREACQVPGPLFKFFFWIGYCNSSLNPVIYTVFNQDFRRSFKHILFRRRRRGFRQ

[7] = blockers of RIG-like receptor reporter activation – cell-based, Sendai virus stimulus, luciferase, 10K MLSCN set, TLR/RLR signaling modifier project, primary screen (AID 602276;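 active = inhibition at or above 50% at 10 µM; inactive = inhibition below 50%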;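 also: firefly luciferase from ISG56 promoter only with Renilla not read in this screen; 0% = Sendai virus plus DMSO and 100% = medium plus DMSO without virus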); details: HEK293 RL24 IRF3 luciferase reporter, at 10 µM, stronger effect = higher value
[8] = TLR3 IRF3 reporter activation blockers – cell-based, poly I:C stimulus, luciferase, 10K MLSCN set, primary screen (AID 602277); details: HEK293-TLR3 RL24 IRF3 luciferase reporter, at 10 µM, stronger effect = higher value

SMILES: COC(=O)c1ccsc1NC(=O)CN1C(=O)CCC1=O
- cell count [1]: 479
- inhibition [1]: -5.9% (inactive)
- inhibition of aggregation [2]: 2.9% (inactive)
- nuclei count [2]: 86.8%
- inhibition [3]: -15.8% (inactive)
- nuclei count [3]: 100%
- fluorescence slope [4]: -0.476 (inactive)
- NADPH fluorescence slope [5]: -3.2e-05 (inactive)
- slope [6]: 0.0049 (inactive)
- inhibition [7]: -11.8% (inactive)
- inhibition [8]: -9.21% (inactive)

SMILES: Cc1nc(SCCC(=O)O)c2ccccc2n1
- cell count [1]: 310
- inhibition [1]: -2.5% (inactive)
- inhibition of aggregation [2]: 9.6% (inactive)
- nuclei count [2]: 112%
- inhibition [3]: 40.9% (inactive)
- nuclei count [3]: 105%
- fluorescence slope [4]: -0.261 (inactive)
- NADPH fluorescence slope [5]: -2.6e-06 (inactive)
- slope [6]: 0.00515 (inactive)
- inhibition [7]: 11.6% (inactive)
- inhibition [8]: 18.5% (inactive)

SMILES: Cc1c(NC(=O)CCc2ccc(S(=O)(=O)N3CCOCC3)cc2)c(=O)n(-c2ccccc2)n1C
- cell count [1]: 575
- inhibition [1]: 4.1% (inactive)
- inhibition of aggregation [2]: -26.2% (inactive)
- nuclei count [2]: 119%
- inhibition [3]: -86.1% (inactive)
- nuclei count [3]: 112%
- fluorescence slope [4]: -0.527 (inactive)
- NADPH fluorescence slope [5]: -1.9e-05 (inactive)
- slope [6]: 0.00736 (inactive)
- inhibition [7]: -8.63% (inactive)
- inhibition [8]: 5.48% (inactive)

SMILES: O=C(Oc1ccccc1)c1cccc(COC(=O)c2cnccn2)c1
- cell count [1]: 385
- inhibition [1]: -1.6% (inactive)
- inhibition of aggregation [2]: 7.9% (inactive)
- nuclei count [2]: 103%
- inhibition [3]: 20.7% (inactive)
- nuclei count [3]: 105%
- fluorescence slope [4]: -0.425 (inactive)
- NADPH fluorescence slope [5]: -5.1e-05 (inactive)
- slope [6]: 0.00507 (inactive)
- inhibition [7]: 5.8% (inactive)
- inhibition [8]: 3.65% (inactive)

SMILES: Cc1nn(-c2ccc(Cl)cc2)c2sc(C(=O)N3CCN(c4ccccn4)CC3)cc12
- cell count [1]: 571
- inhibition [1]: -3.6% (inactive)
- inhibition of aggregation [2]: 1.7% (inactive)
- nuclei count [2]: 95.6%
- inhibition [3]: 42.5% (inactive)
- nuclei count [3]: 108%
- fluorescence slope [4]: -0.612 (inactive)
- NADPH fluorescence slope [5]: -2.4e-05 (inactive)
- slope [6]: 0.011 (active)
- inhibition [7]: 9.58% (inactive)
- inhibition [8]: -7.18% (inactive)

SMILES: Clc1ccc2nc(N3CCCCC3)[nH]c2c1
- cell count [1]: 706
- inhibition [1]: 5.6% (inactive)
- inhibition of aggregation [2]: 11.3% (inactive)
- nuclei count [2]: 98.7%
- inhibition [3]: -82.5% (inactive)
- nuclei count [3]: 102%
- fluorescence slope [4]: -0.446 (inactive)
- NADPH fluorescence slope [5]: -6.8e-05 (inactive)
- slope [6]: 0.00544 (inactive)
- inhibition [7]: -26% (inactive)
- inhibition [8]: -98.5% (inactive)

SMILES: Cc1cc(NC(=O)CSc2nc3c(c(=O)n2Cc2ccccc2)SC(C)C3)no1 (configuration not stated)
- cell count [1]: 554
- inhibition [1]: 8% (inactive)
- inhibition of aggregation [2]: -16.2% (inactive)
- nuclei count [2]: 77.3%
- inhibition [3]: 15.8% (inactive)
- nuclei count [3]: 86.8%
- fluorescence slope [4]: -0.417 (inactive)
- NADPH fluorescence slope [5]: -6.8e-05 (inactive)
- slope [6]: 0.00456 (inactive)
- inhibition [7]: -14.3% (inactive)
- inhibition [8]: -5.37% (inactive)

SMILES: COc1cccc(C(=O)N2CCCC(c3nc(-c4cccs4)no3)C2)c1 (configuration not stated)
- cell count [1]: 446
- inhibition [1]: -25.5% (inactive)
- inhibition of aggregation [2]: 19.7% (inactive)
- nuclei count [2]: 74.5%
- inhibition [3]: 22.9% (inactive)
- nuclei count [3]: 95.9%
- fluorescence slope [4]: -0.467 (inactive)
- NADPH fluorescence slope [5]: -3.3e-05 (inactive)
- slope [6]: 0.00563 (inactive)
- inhibition [7]: 24.8% (inactive)
- inhibition [8]: -19.2% (inactive)

SMILES: Cc1cc(C(=O)N2CCN(c3ncccn3)CC2)cs1
- cell count [1]: 401
- inhibition [1]: -0.7% (inactive)
- inhibition of aggregation [2]: 4.3% (inactive)
- nuclei count [2]: 99%
- inhibition [3]: 0.9% (inactive)
- nuclei count [3]: 110%
- fluorescence slope [4]: -0.591 (inactive)
- NADPH fluorescence slope [5]: -2.2e-05 (inactive)
- slope [6]: 0.00264 (inactive)
- inhibition [7]: 13.1% (inactive)
- inhibition [8]: -6.87% (inactive)

SMILES: O=C(NCN1CCCCC1)c1cccnc1
- cell count [1]: 327
- inhibition [1]: 7% (inactive)
- inhibition of aggregation [2]: -1.5% (inactive)
- nuclei count [2]: 87.9%
- inhibition [3]: -20% (inactive)
- nuclei count [3]: 92.8%
- fluorescence slope [4]: -0.488 (inactive)
- NADPH fluorescence slope [5]: -4.4e-05 (inactive)
- slope [6]: 0.00701 (inactive)
- inhibition [7]: 5.02% (inactive)
- inhibition [8]: 35.7% (inactive)

SMILES: O=C1C(Cl)=C(N2CCCCC2)C(=O)N1c1ccccc1Cl
- cell count [1]: 450
- inhibition [1]: 4.4% (inactive)
- inhibition of aggregation [2]: -0.8% (inactive)
- nuclei count [2]: 105%
- inhibition [3]: -57.1% (inactive)
- nuclei count [3]: 126%
- fluorescence slope [4]: -0.465 (inactive)
- NADPH fluorescence slope [5]: -0.000114 (inactive)
- slope [6]: 0.00518 (inactive)
- inhibition [7]: 16.8% (inactive)
- inhibition [8]: 24.8% (inactive)

SMILES: O=C(O)c1cccc(NC(=O)C23CC4CC(C2)CC(n2cnc(Cl)n2)(C4)C3)c1
- cell count [1]: 571
- inhibition [1]: -24.4% (inactive)
- inhibition of aggregation [2]: -15.8% (inactive)
- nuclei count [2]: 108%
- inhibition [3]: -14.3% (inactive)
- nuclei count [3]: 115%
- fluorescence slope [4]: -0.506 (inactive)
- NADPH fluorescence slope [5]: -1.2e-05 (inactive)
- slope [6]: 0.00606 (inactive)
- inhibition [7]: 9.34% (inactive)
- inhibition [8]: 17.3% (inactive)
